# AmpC inh detg: inhibitors of E. coli AmpC beta-lactamase with detergent | P00811 | AmpC hydrolysis of nitrocefin, absorbance 480 nm, 0.01% Triton | Potency, µM (top dose mostly 114 µM), most hits filed as inhibitors | hit rate 0.041% among 370,000; also: nearly all actives have a fitted effect of over 25% in size
# Target sequence (P00811 whole entry, looked up): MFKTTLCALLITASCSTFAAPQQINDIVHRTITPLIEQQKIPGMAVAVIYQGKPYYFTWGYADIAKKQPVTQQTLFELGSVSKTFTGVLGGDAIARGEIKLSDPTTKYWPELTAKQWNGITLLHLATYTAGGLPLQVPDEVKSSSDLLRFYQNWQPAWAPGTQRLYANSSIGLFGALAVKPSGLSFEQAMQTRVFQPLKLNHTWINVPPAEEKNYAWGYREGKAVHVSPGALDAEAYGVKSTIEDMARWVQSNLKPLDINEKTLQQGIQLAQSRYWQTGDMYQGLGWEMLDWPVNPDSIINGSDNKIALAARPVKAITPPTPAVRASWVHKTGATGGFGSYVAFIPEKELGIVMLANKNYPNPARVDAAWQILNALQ
#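 AmpC (5.3 nM in the dispensed reagent) in 20 mM phosphate pH 7.0 with 0.01% (detergent screen) or 0.0001% Triton X-100 was preincubated with compounds for 15 min at room temperature. Nitrocefin was then added from an 800 uM solution, and hydrolysis was followed at 480 nm.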
# Sm TGR inh: blocks Schistosoma mansoni thioredoxin glutathione reductase | Potency, µM (series often up to 114 µM), most hits filed as inhibitors | purified TGR, DTNB reduction, TNB absorbance 405 nm | hit rate 3% among 360,000 | Q962Y6; also: nearly all actives have a fitted effect of over 60% in size
#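 First, TGR (20 nM dispensed) and NADPH were mixed with compound. Second, a 15 min room-temperature incubation followed. Third, further NADPH and then DTNB were added to start the reaction. Finally, TNB absorbance was monitored kinetically.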
# AmpC inh no detg: AmpC beta-lactamase inhibition without detergent; P00811; hit rate 0.52% among 330,000; AID 485341; AmpC nitrocefin hydrolysis, absorbance 480 nm, 0.0001% Triton; Potency, µM (doses to about 57.1 µM), usual class: inhibitors; also: nearly all actives have a fitted effect of over 20% in size
#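 20 mM phosphate pH 7.0 + 0.01% (detergent screen) or 0.0001% Triton X-100; 5.3 nM AmpC reagent; cpd preinc 15 min RT; nitrocefin (800 uM stock) to start; A480 q20 s × 4 min; Activity was normalised to no-enzyme and no-compound control wells.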
# Hits are given with their value; n = inactive; u = inconclusive; x = no result given. Shown are actives, neighbours in structure and some others; about 3.3% of the full set was active somewhere. Calls follow the shape of the dose curve; as a rule, active = well fitted curve in the direction sought with a large enough effect; inconclusive = small, poorly fitted or top-dose-only effect, or another doubt; inactive = no such curve, though single readings can be large; an effect the other way counts as inactive or inconclusive.
SMILES,AmpC inh detg,Sm TGR inh,AmpC inh no detg
CCOc1ccccc1OCC(=O)NNC(=O)Cn1cnc2c1c(=O)n(C)c(=O)n2C,n,n,n
COc1ccc(/C=C2\Oc3cc(OCC(N)=O)ccc3C2=O)cc1OC,n,n,n
C/C=C/C=C/C(=O)[C@@H]1[C@@H]([C@]2(C)OC(=O)C(C)=C2O)[C@H]2/C(=C(O)/C=C/C=C/C)C(=O)[C@]1(C)C(=O)C2(C)O (some centres not stated),n,10µM,n
COc1cccc(C2C(C(=O)c3ccc(C)o3)=C(O)C(=O)N2CCN2CCOCC2)c1 (configuration not stated),n,n,n
CCc1nnc(NS(=O)(=O)c2ccc(NC(=O)/C=C/C(=O)O)cc2)s1,n,5.62µM,n
Cc1ccc(C(=O)OC(C)C(=O)NC(C)CCc2ccccc2)o1 (configuration not stated),n,n,n
C[C@@H]1CN([C@@H](C)CO)C(=O)c2cc(NS(C)(=O)=O)ccc2O[C@@H]1CN(C)S(=O)(=O)c1ccccc1,x,x,n
Nc1ncnc2c1ncn2[C@@H]1O[C@H](CNCc2ccccc2OCC(=O)N2CCCCC2)[C@@H](O)[C@H]1O,x,x,n
Cc1ccccc1OCc1nnc(SCC(=O)O)n1-c1cccc(Cl)c1,n,n,n
Nc1c(Cl)ncnc1N/N=C/c1ccncc1,n,44.7µM,n
O=C(Nc1ccccc1C(=O)N1CCN(CCO)CC1)c1cccc([N+](=O)[O-])c1,n,n,n
Cc1cc2oc(=O)cc(Cn3ncc(Cl)c(Cl)c3=O)c2cc1Cl,n,3.55µM,n
OCC#CCSc1nnc(-c2ccc(Br)cc2)o1,u,n,n
O=C(c1ccc(-c2ccc([N+](=O)[O-])cc2)o1)N1CCCC(C(F)(F)F)C1 (configuration not stated),n,u,n
C=CCNC(=O)c1ccc(-c2ccc([N+](=O)[O-])cc2)o1,n,17.8µM,n
CC(C)C(=O)NC(Oc1ccccc1Cl)C(Cl)(Cl)Cl (configuration not stated),n,25µM,n
Cc1nnsc1C(=O)NNc1ccc(C(C)(C)C)cc1,n,35.5µM,n
O=C(NC(=S)Nc1ccc(S(=O)(=O)Nc2nccs2)cc1)c1ccccc1,n,35.5µM,n
COC(=O)COc1ccc2c(c1)O/C(=C\c1cccc([N+](=O)[O-])c1)C2=O,n,n,n
O=C1NCCN(Cc2ccc(Cl)c(F)c2)C1CC(=O)N1CCCO1 (configuration not stated),n,u,n
COCCCNC(=O)Cn1cnc2sc(C)c(S(=O)(=O)N3CCC(C)CC3)c2c1=O,n,n,x
COc1ccc(-c2cc(=O)[nH][nH]2)cc1OC,n,n,n
CCN=C(NC#N)SCc1c(F)cccc1Cl,u,n,n
Cn1c(=O)c2c(nc3n2CC(O)CN3c2ccc(O)cc2)n(C)c1=O (configuration not stated),n,20µM,n
CC(=O)Nc1ccc(NC(=O)CSc2cn(CC(=O)N(C(C)C)C(C)C)c3ccccc23)cc1,n,n,x
SMILES,AmpC inh detg,Sm TGR inh,AmpC inh no detg
O=C(NCc1ccccc1)/C(=C/c1ccco1)NC(=O)c1ccco1,n,n,n
COc1ccc(-n2ccc(=O)c(C(=O)Nc3ccc(S(=O)(=O)Nc4nccs4)cc3)n2)cc1,50.1µM,n,n
COc1cc(C(=O)N2CCc3c([nH]c4ccccc34)C2c2ccc(C)cc2)cc(OC)c1OC (configuration not stated),n,n,x
O=C1CCCN1CCC1CCN(C2CC(=O)N(c3ccc(Cl)cc3)C2=O)CC1 (configuration not stated),n,18µM,x
O=C(C1=C[C@H](c2ccc(Br)cc2)C[C@H](OCCCCO)O1)N1CCN(Cc2ccc3c(c2)OCO3)CC1,n,n,n
O=C(Cc1ccccc1)NC(Oc1ccccc1Cl)C(Cl)(Cl)Cl (configuration not stated),n,32µM,n
O=C(N/C=C/c1ccco1)OCc1ccccc1,n,44.7µM,n
O=C1C(=O)N(CCN2CCOCC2)C(c2ccccn2)/C1=C(/O)c1ccc(F)cc1 (configuration not stated),u,28.2µM,n
O=C(O)c1oc2ccccc2c1CN1CCN(c2ccccc2)CC1,n,n,n
CCCCCC1CC(CC#CCN2CCOCC2)C(=O)O1 (configuration not stated),n,22µM,n
Cc1nnc(NS(=O)(=O)c2ccc(Br)cc2)s1,n,n,n
Cc1c(C(=O)N2CCOCC2)sc(NC(=O)CCl)c1C#N,n,39.8µM,n
CC(C)(C)NC(=O)CN1CCN(C(=O)CCl)CC1,n,45µM,n
Oc1ccc(Br)cc1CN1CCCCCCC1,u,n,n
Oc1ccc2ccccc2c1CN1CC=C(c2ccccc2)CC1,n,22.4µM,n
CCCN1C(=O)c2cc(C(=O)O)ccc2C1O (configuration not stated),u,n,n
CCCN(C(=O)Cn1nc(Cc2cccnc2)c2ccccc2c1=O)c1ccc(C(C)C)cc1,n,n,x
COc1ccc(C2/C(=C(/O)c3ccccc3)C(=O)C(=O)N2C)cc1OC (configuration not stated),n,n,n
CN1C(c2ccccc2)CCOS1(=O)=O (configuration not stated),u,n,n
CCCn1nnc(NC(=S)NC(=O)c2cccs2)n1,n,n,n
COc1ccc(CNC(=O)CN2C(=O)NC(Cc3ccccc3)(c3ccccc3)C2=O)cc1OC (configuration not stated),u,n,n
CC(C)CC1NC(=O)N(CC(=O)Nc2ccc(-c3ccccc3)cc2)C1=O (configuration not stated),n,n,n
O=C(O)C1=C[C@H](c2csc3ccccc23)C[C@H](OCCCCO)O1,n,u,n
COCCn1c(SCC(=O)NCC2CCCO2)nc2c(c1=O)SCC2 (configuration not stated),n,n,n
CCc1nnc(NS(=O)(=O)c2ccc(NC(=S)NC(=O)c3ccccc3)cc2)s1,n,39.8µM,n
SMILES,AmpC inh detg,Sm TGR inh,AmpC inh no detg
O=C(CCN1C(=O)c2ccccc2Sc2ncccc21)Nc1ccc(F)cc1,n,16µM,x
COC(=O)c1cccc(NC(=S)Nc2cccc(Cl)c2C)c1,n,n,n
CC(C)C(=O)c1cn(CC(=O)N2CCCc3ccccc32)c2ccccc12,n,n,n
COc1ccc(C(=O)NC(C)c2ccncc2)cc1S(=O)(=O)N(C)Cc1ccccc1 (configuration not stated),n,n,n
CS(=O)(=O)n1nc(OC(=O)c2cccs2)cc1N,n,39.8µM,n
CCCCCCCCNC(=O)C(CCC(=O)OCc1ccccc1)NC(C)=O (configuration not stated),n,n,n
CC(C)(C)c1[nH]nc2c1C(c1ccoc1)C(C#N)=C(N)O2 (configuration not stated),n,n,n
O=C(NC(=S)Nc1ccc(S(=O)(=O)Nc2nccs2)cc1)c1ccc(F)c(F)c1,n,u,n
NC(=O)Nn1c(CCC(=O)O)ccc1-c1ccc(F)cc1,n,50µM,n
Cc1ccn2c(=O)c(NC(=O)c3ccc(Br)o3)c(C)nc2c1,n,n,n
COc1ccc(S(=O)(=O)n2nc(OC(=O)c3cccs3)cc2N)cc1,n,n,n
Cc1cc(C)n(CCc2nc3c4ccccc4nc(N4CCN(c5cccc(C)c5C)CC4)n3n2)n1,n,n,x
